We go through 40 compounds from PubChem BioAssay AID750 (Sanford-Burnham Center for Chemical Genomics, 2007).

Out of some 86,000 compounds screened, about 140 (0.16%) were called active.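 How the source made its calls: active means activation factor of at least 2 for MT1-MMP transcription at 10 µM; inactive means the rest.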 Many of the other results were omitted from the sample, so actives are more common in it than they were.

The test in a line: MT1-MMP promoter reporter activation – cell-based, luciferase luminescence, primary screen (AID 750). The conditions noted are these: HT1080 MT1-MMP promoter luciferase reporter, overnight, at 10 µM, active compounds read high. In general terms: In a reporter assay the amount or activity of a reporter protein is the signal.
Take `O=C(NCCN1CCN(Cc2ccccc2)CC1)c1cc2c(=O)[nH]c3ccccc3c2s1`: the activation factor is 1 (inactive).

With `COc1ccc(Br)cc1CN1CCN(C(=O)c2cccc(OC)c2OC)CC1`, the activation factor was 1.1 (inactive). Regarding `OC(C#CCN1CCOCC1)(c1ccccc1)C1CCCCC1` (stereo not given), the activation factor was 1.1 (inactive).

Turning to `COc1ccc(OC)c(-n2nnnc2SCC(=O)Nc2cc(C)ccc2OC)c1`, the activation factor is 1 (inactive). With `CC(N=Cc1nc(-c2ccccc2)oc1O)c1ccccc1` (stereo not given), the activation factor was 1.2 (inactive). Consider `COC(=O)c1ccc(NC(=O)Nc2ccc(C)cc2)cc1`, for which the activation factor is 1.6 (inactive). Turning to `CC1=NN(C(C)C)C(=O)C1`, the activation factor was 1.2 (inactive). As for `Cc1ccc(S(=O)(=O)NCCN2CCOCC2)cc1C`, the activation factor was 1.1 (inactive). With `CCCc1noc2c1/C(=N\O)CCC2` the figure was 1.1 (inactive); with `Cc1cc(N/C=C\C(=O)c2ccc(Cl)c(Cl)c2)no1`, 2.1 (active); with `COc1ccccc1NC(=O)C1CCCN(c2cc(C)nc3ncnn23)C1` (stereo not given), 1.1 (inactive).

Consider `Cc1cnc(NC(=O)CSc2nnc(C)s2)s1`, for which the activation factor was 1 (inactive).

Take `CCN1CCCC1Cn1cnc2c([nH]c3cc(OC)ccc32)c1=O` (stereo not given): the activation factor was 1.1 (inactive).

With `O=C(NC(=O)c1ccccc1)NC(=O)c1ccccc1`, the activation factor is 1 (inactive). Turning to `Cc1nn(C(C)CC(=O)O)c(C)c1C` (stereo not given), the activation factor was 1.2 (inactive).

`Cn1nc(C(F)(F)F)c2cc(NC(=O)OCC(C)(C)C)sc21`: the activation factor was 1 (inactive). As for `O=C(NCCc1ccccc1)c1ccc(OCCOc2ccccc2)cc1`, the activation factor is 1 (inactive). The same measure for `CCOC(=O)Nc1sc(C(=O)N(C)C)c(C)c1C(=O)OCC`: 1 (inactive); for `O=C(Nc1nccs1)c1cc(S(=O)(=O)N2CCOCC2)c(Cl)cc1Cl`: 1 (inactive). On to `CCOc1ccc(NC(=O)c2ccccc2NS(C)(=O)=O)cc1`, for which the activation factor is 1.3 (inactive). `CCN(CC(=O)NC1CCS(=O)(=O)C1)c1nc(-c2cccnc2)nc2ccccc12` (stereo not given): the activation factor was 1.1 (inactive). For the compound `COc1cccc(NC(=O)CN2CCN(c3nc(-c4cccc(OC)c4)cs3)CC2)c1`, the activation factor was 1.2 (inactive). As to `COC(=O)[C@H](Cc1ccccc1)NC(=O)[C@@H]1C[C@H]1[C@@H](NC(=O)OCc1ccccc1)c1ccccc1`, the activation factor is 1.1 (inactive).

Regarding `Cc1ccc(-n2nc3cc(C)c(NC(=O)c4cccnc4)cc3n2)cc1`, the activation factor is 1.5 (inactive). As to `COc1ccc(N2CCN(C(=O)CNC(=O)c3ccc(C(C)(C)C)cc3)CC2)cc1`, the activation factor was 1.1 (inactive). For the compound `Cc1ccn(C(CC(=O)c2ccc(Br)cc2)C(=O)O)n1` (stereo not given), the activation factor is 1.1 (inactive). The same measure for `c1ccc(C(c2ccccc2)N2CCN(Cc3nnnn3C3CCCCC3)CC2)cc1`: 2 (active).

In the case of `CC1=NN(/C(=N\c2nnc(C)s2)Nc2ccccc2)[C@H](c2ccc(C)cc2)S1`, the activation factor is 1.1 (inactive). Consider `COc1ccc(C)cc1NC(=O)CCS(=O)(=O)c1cccc2nonc12`, for which the activation factor is 1 (inactive). With `Cc1cc(C)n(-c2c(F)c(F)c(COC(=O)c3ccccc3)c(F)c2F)n1` the figure was 1.1 (inactive); with `COc1ccc(N(CC(=O)NC2CCCCC2)C(=O)CNC(=O)c2ccco2)c(OC)c1`, 1.2 (inactive); with `CN(Cc1nc2ccccc2c(=O)[nH]1)Cc1cc(=O)oc2ccc3ccccc3c12`, 1 (inactive). On to `COc1ccc(NC(=O)CSc2nc(NS(=O)(=O)c3ccc(C)cc3)cc(=O)[nH]2)cc1`, for which the activation factor is 1.3 (inactive). Turning to `NC(=O)c1ncc(C(F)(F)F)cc1Oc1ccc(F)cc1`, the activation factor was 1.1 (inactive). Regarding `CC(Nc1nc(N2CCCC2)nc2ccccc12)c1ccccc1` (stereo not given), the activation factor is 1.1 (inactive). Consider `CCOc1ccc(NC(=O)CN(C)CC(=O)Nc2cccc(Cl)c2C)cc1OCC`, for which the activation factor was 0.9 (inactive). With `CCOC(=O)c1ccccc1NS(=O)(=O)c1ccc(OC)cc1`, the activation factor was 1 (inactive).

On to `CS(=O)(=O)N(CC(=O)N1CCN(Cc2ccccc2)CC1)c1ccc2c(c1)OCCO2`, for which the activation factor is 0.9 (inactive). As to `CCCNC(=O)c1ccc(Cl)c(Cl)c1`, the activation factor was 1 (inactive).

Turning to `O=c1[nH]c(SCc2ccccc2)nnc1-c1ccccc1`, the activation factor was 1.1 (inactive).
